Only a selection was taken, and hits are over-represented in it overall.
mHTT CaM bind: disrupts binding of mutant huntingtin to calmodulin. P42858. AlphaScreen His-mHTT/GST-CaM binding, luminescence. inhibition, % at 15 µM. 3.6% of 190,000 active. AID 1671202
Pf apPOL inh: Pf-apPOL DNA polymerase inhibition; Recombinant Pf-apPOL, molecular beacon fluorescence, 1.5 h; 0.25% of 210,000 active; inhibition, % at 10 µM
Numbers stand for hits; i = inactive; nt = not tested or not shown; + = active, no number; ! = not active in a repeat. Cut-off read from the data, not from the text of the source: active = inhibition above about 50%; inactive = the rest.

SMILES | mHTT CaM bind | Pf apPOL inh
COc1ccccc1-n1nc(C(=O)N2CCC(C)CC2)c2ccccc2c1=O | i | i
S=c1[nH]nc(-c2ccccn2)n1/N=C/c1cccnc1 | + | nt
O=C(Cc1ccc(Cl)cc1)N1CCc2[nH]cnc2C1c1ccccn1 (stereo not drawn) | 90.9 | i
COc1cccc2ccc(C3C(=O)c4ccccc4C3=O)nc12 | i | i
CCc1ccc(C2CC(c3ccc(OC)c(OC)c3)n3nc(N)nc3N2)cc1 (stereo not drawn) | i | i
Cc1cccc(OCC(=O)NC2CCCCC2C)c1 (stereo not drawn) | i | i
Cc1cccc(N(C(=O)c2ccccc2)C2C=CS(=O)(=O)C2)c1 (stereo not drawn) | i | i
Cc1ccc(N=C2NC(=O)CC(C(=O)Nc3ccc(C)c(C)c3)S2)cc1 (stereo not drawn) | i | i
CCOC(=O)N1CCN(CC(O)COCc2cc(OC)c(OC)c(OC)c2)CC1 (stereo not drawn) | i | i
O=C(c1ccc(N2CCC3(CC2)OCCO3)c([N+](=O)[O-])c1)N1CCOCC1 | i | i
O=C(NCc1nc2ccccc2n1CCCCOc1ccccc1Cl)c1ccco1 | 75.4 | i
O=[N+]([O-])c1ccc(N2CCCCC2)cc1NCc1cccnc1 | i | i
O=C(CSc1nnc(-c2ccccc2)o1)NN1CC(=O)N(c2cccc(Cl)c2)CC1=O | nt | i
CC(=O)NC1=NN(C(C)=O)C2(S1)C(=O)N(C(C)=O)c1ccccc12 (stereo not drawn) | i | i
Cc1ccc2nc(-c3cc4ccccc4oc3=N)[nH]c2c1 | i | i
CC(=O)NC(c1ccc(Cl)cc1)c1cc(Cl)c2cccnc2c1O (stereo not drawn) | 74 | i
COc1ccc(C=C2Oc3cc(OC(=O)C(C)C)ccc3C2=O)cc1OC | 62 | i
COc1ccc(CCNC(=O)NCC2CCN(Cc3ccsc3)CC2)cc1 | i | i
Cc1ccc(-c2ccc(CN3C(C(C)C)C(=O)N(Cc4cn(CC5CCCCC5)nn4)CCS3(=O)=O)cc2)cc1 (stereo not drawn) | i | i
O=c1oc2ccc(Br)cc2cc1-c1nc2ccccc2[nH]1 | i | 83
O=C(Nc1ccc(-c2ccc(NC(=O)Nc3cccnc3)cc2)cc1)Nc1cccnc1 | i | i
CCCN1C(=O)Cc2cc(C(=O)N3CCN(c4ccccn4)CC3)ccc21 | i | i
Cc1ccc(C)c(NC(=O)Cc2nc(-c3ccccn3)n[nH]2)c1 | 99 | i
CN1CCC(N(C)C(=O)c2cc3c(-c4ccccc4)nn(-c4ccccc4)c3s2)CC1 | 100 | i
CCOC(=O)c1c(NC(=O)CSc2nnc3ccccn23)sc2c1CCC(C)C2 (stereo not drawn) | i | i
SMILES | mHTT CaM bind | Pf apPOL inh
CC(C)(C)n1nc2c(c1NC(=O)c1cc([N+](=O)[O-])ccc1Cl)CS(=O)(=O)C2 | i | i
O=C(COc1ccc(Cl)cc1Cl)Nc1nnc(-c2ccncc2)o1 | i | i
CC1=CC(=O)C(C(C)C)=CC1=NC(=O)c1ccc(C)cc1 | 60 | i
Cc1ncsc1CN1CCC(c2nc(-c3ccccc3)no2)C1 (stereo not drawn) | i | i
O=S(=O)(Nc1nccs1)c1ccc2ccccc2c1 | i | nt
COc1ccc(CCC(C)Nc2ccc(OC)cc2OC)cc1 (stereo not drawn) | 85 | i
COc1ccc(-c2csc(Nc3ccc(NC(C)=O)cc3)n2)cc1 | 60 | i
C=C1CCN([C@@H](CC(C)C)C(=O)Nc2nc3ccc(Cl)cc3s2)S(=O)(=O)c2ccccc21 | 94 | i
O=[N+]([O-])c1ccc(-c2cn3cc(Br)ccc3n2)cc1 | i | i
CCN(Cc1ccccc1)S(=O)(=O)c1ccc(F)c(C(=O)Nc2ccccc2OC)c1 | i | i
COc1ccc(/C=C2\C(=O)Nc3ccc(Br)cc32)cc1 | i | i
Cc1ccc(OC(=O)OCC(C)C)c(Br)c1 | i | i
CN1CCN(c2nc(-c3ccccc3O)nc3ccccc23)CC1 | i | i
Cc1cccc(N=Cc2cc3c(cc2[N+](=O)[O-])OCO3)c1 | 86.0 | i
Cc1cc(O)c(C(C)(C)C)cc1S(=O)c1cc(C(C)(C)C)c(O)cc1C | 68.0 | nt
COCC(=O)N1CCN(c2ccc(F)cc2)C(=O)C1C (stereo not drawn) | i | i
O=C(Nc1cccc(F)c1)c1ccc(CN2CCOCC2)cc1 | i | i
Cc1ccc(C(NC(=O)C(C)C)c2cc(Cl)c3cccnc3c2O)cc1 (stereo not drawn) | i | i
Cc1ccc(NC(=O)c2cc3cc(Br)cc(Br)c3oc2=O)cc1 | i | i
O=C(O)C1=CC(=C(c2ccc(O)c(C(=O)O)c2)c2ccc(O)c(C(=O)O)c2)C=CC1=O | nt | 92
CC(C)n1cc(C2=CCN(C(=O)Nc3ccc4c(c3)OCCO4)CC2)c2cccnc21 | 61 | i
COc1ccccc1[C@H]1C(c2ccc(F)cc2)=NN(c2ccccc2)[C@@H]1CO | 67 | i
Cc1c(Cl)cccc1NC(=O)c1cc2cc([N+](=O)[O-])ccc2oc1=O | i | i
CCCc1cc(C2CCCN2Cc2cc(Br)ccc2O)no1 (stereo not drawn) | i | i
COc1ccc(C(=O)c2oc3ccccc3c2N)cc1 | i | i
SMILES | mHTT CaM bind | Pf apPOL inh
Oc1ccc(-c2[nH]ncc2Oc2ccccc2)c(O)c1 | i | i
O=C(Nc1cccc(Cl)c1)N1CCN(Cc2nc3cccnc3n2-c2ccccc2)CC1 | i | i
COc1cc(Br)c(/C=C2/C(=O)N(c3ccc(C(=O)O)cc3)N=C2C)cc1OC | i | i
Cc1c(Cl)cccc1NC(=O)Cn1[nH]c2c(cnc3ccc(F)cc32)c1=O | 58 | i
O=C(/C=C1\Sc2ccccc2NC1=O)NCCCN1CCN(c2ccc(F)cc2)CC1 | 74.0 | i
Cc1ccc(C2=N/C(=C\c3ccc(Br)cc3)C(=O)O2)cc1[N+](=O)[O-] | i | i
COc1ccc2cc3cc(C(=O)N4CCN(Cc5ccc6c(c5)OCO6)CC4)oc3nc2c1 | i | i
O=C(CN(c1ccc(Cl)c(C(F)(F)F)c1)S(=O)(=O)c1ccccc1)Nc1cccnc1 | i | i
Cn1c(=O)c2c(nc(Sc3ncnn3CC(=O)NC(C)(C)C)n2C)n(C)c1=O | i | i
CCCCC(=O)NC(c1ccco1)c1cc([N+](=O)[O-])c2cccnc2c1O (stereo not drawn) | 100 | i
O=C1C(Nc2cccc(C(F)(F)F)c2)=C(N2CCCCC2)C(=O)c2ccccc21 | 99 | i
CCOc1cc(C(=O)Nc2ccc3c(c2)CCC(=O)N3)cc(OCC)c1OCC | i | i
CCCCC[C@H](C)N1C[C@@H](COCc2ccccc2)Oc2cc(N3CC[C@H](O)C3)ccc2S1(=O)=O | 88 | i
O=C(C1CCN(c2ccncc2)CC1)N1CCN(c2cccc(C(F)(F)F)c2)CC1 | i | i
CCc1ccc(CCNC(=O)O[C@@H]2C[C@H]3C[C@@H]2[C@H]2CCCCN2[C@H]3C)cc1 | i | i
N#CC1=C(N)Oc2n[nH]c(C34CC5CC(CC(C5)C3)C4)c2C1c1cccs1 (stereo not drawn) | 55 | i
COCCCNC(=O)N1CCC2(CC1)Nc1cc(F)ccc1-n1cccc12 | 62 | i
